{"source": "ChEMBL document CHEMBL3988442", "about": "“University of Dundee, Small-Polar-MMV Screening Library” (2021)", "note": "About 13,000 (27%) of roughly 48,000 compounds showed an effect of 50% or more. Some of the results follow."}
{"test_system": "Wolbachia pipientis", "experiment": "Anti-Wolbachia Cell-Based Screen", "format": "functional", "design": "scale not given: in the data most compounds retested in dose-response had high values", "conditions": "5 µM", "units": {"Percent Effect": "%"}}
{"compound": "CCS(=O)(=O)N1CCC(c2nn(CCN(C)C)c3ncccc23)C1", "note": "(stereo not drawn)", "Percent Effect": 95.82}
{"compound": "CC(NC(=O)N(C)Cc1ccc2c(c1)OCO2)c1nncn1C", "note": "(stereo not drawn)", "Percent Effect": 16.38}
{"compound": "CN1CC[C@]2(CN(Cc3nccs3)C[C@H]2c2ccccc2)C1=O.O=C(O)C(F)(F)F", "Percent Effect": -12.3}
{"compound": "CCC1CN(CC(=O)Nc2cc(C)nn2C)CCO1", "note": "(stereo not drawn)", "Percent Effect": 11.37}
{"compound": "O=C(Nc1cccc(CN2CCOC2=O)c1)N1CCSCC1", "Percent Effect": 46.29}
{"compound": "c1cc(CNCCC2CCCO2)ccn1", "note": "(stereo not drawn)", "Percent Effect": -4.656}
{"compound": "CS(=O)(=O)N1CCOCC2(CCN(C(=O)c3cccnc3)CC2)C1.O=C(O)C(F)(F)F", "Percent Effect": -2.226}
{"compound": "OCC(O)CSCc1ccc(F)cc1Cl", "note": "(stereo not drawn)", "Percent Effect": -2.217}
{"compound": "COCCN1CCCC2(CCN(c3nc(C)nc4c3CCC4)C2)C1=O", "note": "(stereo not drawn)", "Percent Effect": -6.714}
{"compound": "CCc1noc(C(C)N(C)Cc2cc(Br)ccc2OC)n1", "note": "(stereo not drawn)", "Percent Effect": 1.676}
{"compound": "O=c1oc(-c2ccc(F)cc2)nn1CCc1ccccn1", "Percent Effect": -9.185}
{"compound": "O=C(c1cccc(S(=O)(=O)NCCCc2ncc[nH]2)c1)N1CCOCC1", "Percent Effect": -4.417}
{"compound": "CN(C)CCNC(=O)Cn1cnc2cc(NC(=O)C3CC3)ccc21", "Percent Effect": 109.1}
{"compound": "FC1(F)CCN(Cc2cccnc2)CC12CCN(c1ccccc1)C2.O=C(O)C(F)(F)F.O=C(O)C(F)(F)F.O=C(O)C(F)(F)F", "note": "(stereo not drawn)", "Percent Effect": 93.27}
{"compound": "COc1cccc(CCCNC(=O)N2CCC(O)(C(F)(F)F)C2)c1", "note": "(stereo not drawn)", "Percent Effect": -22.68}
{"compound": "COc1ncnc2c1CCN(C(=O)NCc1cccnc1)CC2.O=C(O)C(F)(F)F", "Percent Effect": 5.156}
{"compound": "CCc1cccc(CC(=O)NC2CCN(C(=O)NC(C)(C)C)CC2)c1", "Percent Effect": -13.61}
{"compound": "Cc1cc(CN2CCN(c3ccc4nncn4n3)C(C)C2)on1", "note": "(stereo not drawn)", "Percent Effect": 105.9}
{"compound": "O=C(Cc1cccc(F)c1F)N1CCOC(c2cccc(O)c2)C1", "note": "(stereo not drawn)", "Percent Effect": -10.07}
{"compound": "Cc1cccc(C(C(=O)N2CCN(C(=O)c3ccc[nH]3)CC2)N(C)C)c1", "note": "(stereo not drawn)", "Percent Effect": 8.522}
{"compound": "O=C(Nc1cccc(CNCc2cccs2)c1)C1CCCC1", "Percent Effect": 0.6832}
{"compound": "O=C(O)C(F)(F)F.O=S(=O)(C1CC1)N1Cc2[nH]nc(COCC3CC3)c2C1", "Percent Effect": -8.849}
{"compound": "OC1(CNC2CCN(c3ccccn3)CC2)CCc2ccccc21", "note": "(stereo not drawn)", "Percent Effect": 6.779}
{"compound": "CC1(CCC(=O)N2CCC(n3cc(C4(O)CCCC4)nn3)CC2)CC1", "Percent Effect": 8.722}
{"compound": "CC(C)CCC(=O)N1CCN(c2ncnc3nc(N)ccc23)CC1", "Percent Effect": -4.213}
{"compound": "Cl.Cl.OC(CN1CCN(Cc2ccc(F)cc2)CC1)C1CC1", "note": "(stereo not drawn)", "Percent Effect": -6.832}
{"compound": "Cc1cc(C)n(CC2CCCN2C(=O)c2ccc(C(N)=O)cn2)n1", "note": "(stereo not drawn)", "Percent Effect": -1.212}
{"compound": "O=C1COC[C@H]([C@H](O)c2ccc(NC(=O)c3ccco3)cc2)N1", "Percent Effect": -8.877}
{"compound": "Cc1ccc(CN2Cc3ccnn3CC(COCc3cccnc3)C2)o1", "note": "(stereo not drawn)", "Percent Effect": -8.625}
{"compound": "Cc1cc(C)c(C#N)c(N2CCC3(CCCN(CCO)C3=O)C2)n1", "note": "(stereo not drawn)", "Percent Effect": 111.5}
{"compound": "CCCN1CC2(CCN(c3cc(C4CC4)ncn3)CC2)CC1C(=O)O", "note": "(stereo not drawn)", "Percent Effect": -4.033}
{"compound": "OC(CNCCn1cccn1)c1ccc(F)c(F)c1", "note": "(stereo not drawn)", "Percent Effect": -2.779}
{"compound": "CC(C)n1c2ccccc2c2c1cc(C(=O)N(C)C)n2C", "Percent Effect": 109.8}
{"compound": "CN(C(=O)c1cccc(OCC(F)F)n1)c1ccc2c(c1)CCO2", "Percent Effect": 3.505}
{"compound": "Cc1[nH]c2c(C)ccc(C)c2c1CC(=O)NCCNc1cccnc1", "Percent Effect": 0.5336}
{"compound": "CCOCCC(=O)NC(c1noc(C)n1)c1ccccc1F", "note": "(stereo not drawn)", "Percent Effect": -21.83}
{"compound": "Cc1cc(C(=O)N2CCNC(=O)CC2)c(C)n1CC(F)(F)F", "Percent Effect": -3.477}
{"compound": "CC(=O)N1N=C(c2cccs2)OC1C(=O)Nc1ccc(C)cc1", "note": "(stereo not drawn)", "Percent Effect": 119.7}
{"compound": "CCN(c1ccc(C(=O)N2CCCC2)cc1)S(=O)(=O)CC", "Percent Effect": -7.72}
{"compound": "CCCS(=O)(=O)N1CCCC(c2nc(-c3ccccc3)c[nH]2)C1", "note": "(stereo not drawn)", "Percent Effect": 7.84}
{"compound": "CCc1nccn1-c1cccc(C2CCCN2S(=O)(=O)N(C)C)n1", "note": "(stereo not drawn)", "Percent Effect": 103.4}
{"compound": "C[C@@H](N)C(=O)N1CCC(c2[nH]ncc2-c2ccccc2)CC1", "Percent Effect": 132.4}
{"compound": "CNC(=O)[C@H]1C[C@@H]2CN(S(=O)(=O)Cc3ccccc3)C[C@@H]2N1C.O=C(O)C(F)(F)F", "Percent Effect": -3.951}
{"compound": "Cc1nc(CC(=O)N2CCC3(CC2)CC(=O)N(CC2CCCO2)C3)cs1", "note": "(stereo not drawn)", "Percent Effect": 8.939}
{"compound": "C=C(C)COc1cccc(C(=O)N2CCC(O)(c3ccccc3)CC2)c1", "Percent Effect": -7.065}
{"compound": "Cc1nccn1C1CCCN(C(=O)Cc2cn3ccccc3n2)C1", "note": "(stereo not drawn)", "Percent Effect": 129.5}
{"compound": "OCCN1CCN(Cc2cn(-c3ccccc3)nn2)CC1", "Percent Effect": -6.326}
{"compound": "CC(C(=O)NCc1ccnc(OCC(F)(F)F)c1)n1cncn1", "note": "(stereo not drawn)", "Percent Effect": 8.582}
{"compound": "Cc1nc(CN2CCO[C@@H]3CN(C(=O)NC(C)C)CC[C@@H]3C2)cs1.O=C(O)C(F)(F)F", "Percent Effect": -13.31}
{"compound": "CN(C)c1nccc(C2CN(S(C)(=O)=O)C2)n1", "Percent Effect": 62.66}
{"compound": "COc1ccccc1C(=O)N1CCCC1c1nncn1CC(C)C", "note": "(stereo not drawn)", "Percent Effect": 2.233}
{"compound": "CCC(=O)N1CCc2nc(N3CCOCC3)nc(N(C)C)c2CC1", "Percent Effect": -3.249}
{"compound": "CCOC(=O)CN1CCC2(CCCN(CCOc3ccccc3)C2)C1", "note": "(stereo not drawn)", "Percent Effect": 101.8}
